PMC6925144, “A prospective compound screening contest identified broader inhibitors for Sirtuin 1” (Scientific Reports, 2019)
The full ranking holds about 3,200 compounds; the median of “TSA(with NAD+) / Primary screening (TSA) / delta Tm (K)” is about -0.04, and the highest 2% start at about 0.37. The sample holds the highest values, similar compounds and a random draw of the others, so the mix is not that of the screen.

These compounds were tested against NAD-dependent deacetylase Sirtuin 1 (human, UniProt Q96EB6) (assay: primary screen, delta tm). Settings: 10 µM.
Parameters: single well (n = 1, as 'the same TSA')

Chain of NAD-dependent deacetylase Sirtuin 1 (Q96EB6 2-747 limits assumed): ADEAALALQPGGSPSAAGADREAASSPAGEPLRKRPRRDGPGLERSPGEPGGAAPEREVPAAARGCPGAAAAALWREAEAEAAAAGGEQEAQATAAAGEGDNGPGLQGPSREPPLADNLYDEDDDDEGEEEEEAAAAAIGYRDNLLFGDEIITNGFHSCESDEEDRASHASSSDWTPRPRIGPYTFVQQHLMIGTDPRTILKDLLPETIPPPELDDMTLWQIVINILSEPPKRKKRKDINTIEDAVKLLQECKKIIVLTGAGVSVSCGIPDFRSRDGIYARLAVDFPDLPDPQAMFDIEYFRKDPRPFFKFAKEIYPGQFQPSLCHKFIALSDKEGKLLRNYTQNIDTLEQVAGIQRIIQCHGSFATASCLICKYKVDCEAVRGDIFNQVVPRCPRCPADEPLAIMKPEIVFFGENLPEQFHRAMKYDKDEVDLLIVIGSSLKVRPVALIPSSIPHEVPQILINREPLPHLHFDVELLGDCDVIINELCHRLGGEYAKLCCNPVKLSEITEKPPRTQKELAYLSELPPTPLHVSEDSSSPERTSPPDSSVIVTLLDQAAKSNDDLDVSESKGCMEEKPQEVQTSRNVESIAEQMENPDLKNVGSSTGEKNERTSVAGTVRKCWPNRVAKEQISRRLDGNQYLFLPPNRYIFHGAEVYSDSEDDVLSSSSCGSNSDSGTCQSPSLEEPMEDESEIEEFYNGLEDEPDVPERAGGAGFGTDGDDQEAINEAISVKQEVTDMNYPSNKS

Structure (SMILES)	TSA(with NAD+) / Primary screening (TSA) / delta Tm (K)
COC(C)CN (centres unmarked)	-0.12
N#Cc1c2c(c(Cl)n3c1nc1ccccc13)CCCC2	0.03
COc1ccc(N(C)S(=O)(=O)c2cccc(C(=O)Nc3cccc4ccccc34)c2)cc1	-0.09
Cc1c(C=C2C(=O)NC(=S)NC2=O)c2ccccn2c1C(=O)c1cccc([N+](=O)[O-])c1	-0.03
COc1cc(C(C)=O)ccc1COc1ccc(C(=O)OC(C)C(=O)NC23CC4CC(CC(C4)C2)C3)cc1OC (centres unmarked)	0.09
N#C/C(=C\c1[nH]c2ccccc2c1Cl)C(N)=O	-0.09
O=C(CCC(=O)c1ccccc1)Nc1ccccc1Cc1ccccc1	-0.11
CC(C(=O)NC(c1ccccc1)C1CC1)n1cnc2ccccc21 (centres unmarked)	0.05
O=C(CCc1c[nH]c2ccccc12)Nc1ccc2nc[nH]c(=O)c2c1	0.27
O=C1NC(=S)NC(=O)C1=Cc1cc2ccccc2[nH]c1=O	-0.09
Cc1sc2ncnc(N3CCC(C(=O)N4CCC(C(N)=O)CC4)CC3)c2c1C	-0.03
O=C(COC(=O)c1ccc2c(c1)S(=O)(=O)c1ccccc1C2=O)Nc1ncc(Cl)cc1Cl	0.15
Cc1ccc(N(C)S(=O)(=O)c2cccc(C(=O)Nc3cccc(C(=O)NC4CC4)c3)c2)cc1	-0.03
COc1ccc(NC(=O)c2ccc(NC(=O)c3cnoc3C)cc2)cc1OCc1cccnc1	0.05
c1ccc(-c2[nH]c3c(ccc4ccccc43)c2-c2ccccc2)cc1	0.29
O=C(O)c1nc(Nc2ccc(Cl)cc2)c2ccccc2n1	-0.11
CCCOC(=O)c1ccc(NC(=O)c2cccc(S(=O)(=O)N(C)c3ccc(OC)cc3)c2)cc1	0.29
COc1ccc(C(=O)NCCc2ccc(-c3csc(C)n3)s2)cc1	-0.09
Cc1sc2ncnc(N3CCC(C(N)=O)CC3)c2c1C	0.06
O=C1/C(=C/c2ccccc2OC(F)F)Oc2cc(O)ccc21	0.15
O=C(Nc1ccc(N2CCN(Cc3ccccc3)CC2)cc1)c1cccc2cccnc12	0.01
Cc1nn2cccnc2c1C(=O)NCc1ccc(-c2nnn[nH]2)cc1	-0.06
CC(OC(=O)Cc1c[nH]c2ccccc12)C(=O)Nc1ccc(C(N)=O)cc1 (centres unmarked)	0.12
COc1ccccc1-c1noc(C(C)NC(=O)C(C)NC(C)=O)n1 (centres unmarked)	-0.01
CN(c1ccccc1)S(=O)(=O)c1cccc(NC(=O)CNc2cccc3ccccc23)c1	0.41
Cc1ccc(N(C)S(=O)(=O)c2cccc(C(=O)Nc3cc(F)ccc3C)c2)cc1	-0.01
O=C(COC(=O)c1cccc(S(=O)(=O)NCc2ccccc2)c1)NC12CC3CC(CC(C3)C1)C2	-0.25

Structure (SMILES)	TSA(with NAD+) / Primary screening (TSA) / delta Tm (K)
c1ccc(CN2CCCCCC2)c(CNc2ccc3nnnn3n2)c1	-0.04
CCOc1ccc(NC(=O)CN(C)Cc2ccc(C(=O)Nc3ccccc3)cc2)cc1OCC	-0.02
COCCCn1ccc(Nc2nc(C)nc3[nH]ccc23)n1	-0.03
CCOc1cc(/C=N/NC(=O)c2cc3c(s2)CCCC3)ccc1OCC(=O)Nc1cccc(C(F)(F)F)c1	1.05
COc1ccc(N(C)S(=O)(=O)c2cccc(C(=O)Nc3ccc4ccccc4c3)c2)cc1	0.65
O=C1NC(=S)NC(=O)C1=Cc1ccc(-c2ccc(SC(F)F)cc2)o1	-0.43
Nc1nc(-c2c(-c3ccccc3)[nH]c3ccccc23)cs1	0.16
O=c1c2ccncc2ncn1CC(O)c1cccc(Cl)c1 (centres unmarked)	-0.03
CC1(C)NC(=O)N(CC(=O)Nc2sc3c(c2-c2nc4ccccc4[nH]2)CCCC3)C1=O	0.37
C=C(Br)CN	0.06
COC(=O)c1cc(NC(=O)CN2C(=O)NC(C)(c3ccc4ccccc4c3)C2=O)cc(C(=O)OC)c1 (centres unmarked)	0.19
CC(OC(=O)c1cccc(S(=O)(=O)NCc2ccccc2)c1)C(=O)NC12CC3CC(CC(C3)C1)C2 (centres unmarked)	0.16
O=C1NC(C(=O)O)=CC(c2ccccc2C(F)(F)F)N1 (centres unmarked)	-0.12
O=C(Nc1cccc(S(=O)(=O)N2CCOCC2)c1)c1cn(-c2ccccc2)nc1-c1ccc(F)cc1	0.39
COc1ccc(N(C)S(=O)(=O)c2cccc(C(=O)Nc3ccc(Cl)cc3)c2)cc1	0.86
COc1ccc(N(C)S(=O)(=O)c2cccc(C(=O)Nc3ccc(OC)c(OC)c3)c2)cc1	-0.04
Cc1sc2nc(CSc3ccccc3)nc(N3CCC(C(N)=O)CC3)c2c1C	0.49
O=C(CN1CCCCCC1=O)N1CCN(c2cnccn2)CC1	-0.04
O=C(NO)c1cccc(C(F)(F)F)c1	-0.19
Cc1cccc(-n2ccnc2SCC(=O)Nc2ccc(S(=O)(=O)Nc3nccs3)cc2)c1C	0.13
NC(=O)C1CCCN(c2ncnc3sc4c(c23)CCCC4)C1 (centres unmarked)	-0.15
O=c1[nH]cnc2c(Cl)cc(Cl)cc12	-0.16
Cc1ccc([N+](=O)[O-])cc1S(=O)(=O)Nc1ccc(C(=O)OC(C)C(=O)NC23CC4CC(CC(C4)C2)C3)cc1 (centres unmarked)	0.76
COc1ccc(NC(=O)CC23CC4CC(C2)CC(CC(=O)Nc2ccc(OC)cc2)(C4)C3)cc1	-0.11
Cn1c(-c2ccccc2)c(C=O)c2ccccc21	-0.32
Cc1nc(-c2ccc(CCNC(=O)c3ccc(NC(=O)c4cccs4)cc3)s2)cs1	0.58
